This is part of a sample that, as a whole, favours compounds with a hit. Of some 79,000 tested, about 15% had one in any assay. Unmarked numbers belong to inactive results. Active and inactive are the calls of the source. No stated cut-off is given here; in the data, active means growth inhibition above about 70%; inactive means the rest.
Legend:
[1] = NCI Yeast Anticancer Drug Screen. Data for the rad50 strain (AID 155);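 further: 0% = growth of vehicle-only cultures of the same strain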; conditions: S. cerevisiae rad50 strain growth inhibition, hits give high values
How it was run: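 Readout: growth inhibition relative to vehicle-treated cultures. Compound exposure was carried out in a genetically defined yeast strain deficient in DNA damage repair.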

[2] = NCI Yeast Anticancer Drug Screen. Data for the mec2-1 strain (AID 157); conditions: S. cerevisiae mec2-1 strain, hits give high values
How it was run: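 mec2-1 yeast strain, carrying an alteration in DNA damage repair or cell cycle control, was exposed to compounds; growth inhibition was measured relative to vehicle-treated controls.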

[3] = NCI Yeast Anticancer Drug Screen. Data for the sgs1 mgt1 strain (AID 161);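 further: 0% = growth of cultures given vehicle only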; conditions: S. cerevisiae sgs1 mgt1 strain, hits give high values
How it was run: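 Yeast cells carrying a defined DNA-repair defect were exposed to test compounds. Growth inhibition was measured relative to vehicle-treated controls.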

[4] = NCI Yeast Anticancer Drug Screen. Data for the cln2 rad14 strain (AID 165);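 further: 0% = growth equal to vehicle treated cultures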; conditions: S. cerevisiae cln2 rad14 strain, hits give high values
How it was run: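 Yeast carrying cln2 and rad14 alterations (cell cycle control and DNA damage repair) were exposed to compounds. Growth inhibition was measured against vehicle-treated controls.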

[5] = NCI Yeast Anticancer Drug Screen. Data for the bub3 strain (AID 167); conditions: S. cerevisiae bub3 mutant strain, hits give high values
How it was run: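 Readout: yeast growth inhibition, expressed relative to vehicle-only wells. The test organism is a mutant strain from a panel with lesions in DNA repair or checkpoint genes.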

[6] = NCI Yeast Anticancer Drug Screen. Data for the mlh1 rad18 strain (AID 175); conditions: S. cerevisiae mlh1 rad18 strain growth inhibition, hits give high values
How it was run: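 Growth inhibition of the yeast strain was measured after compound exposure and expressed relative to vehicle-treated controls. The strain carries defined defects in DNA damage repair.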

[7] = at 5.0 µM (retest, dose inferred, filed as 0.5)
[8] = at 50.0 µM (retest, dose inferred, filed as 5.0)

Structure (SMILES)	growth inhibition [1, 7]	growth inhibition [1, 8]	growth inhibition ([1]; at 50.0 µM)	growth inhibition [2, 7]	growth inhibition [2, 8]	growth inhibition ([2]; at 50.0 µM)	growth inhibition [3, 7]	growth inhibition [3, 8]	growth inhibition ([3]; at 50.0 µM)	growth inhibition [4, 7]	growth inhibition [4, 8]	growth inhibition ([4]; at 50.0 µM)	growth inhibition [5, 7]	growth inhibition [5, 8]	growth inhibition ([5]; at 50.0 µM)	growth inhibition [6, 7]	growth inhibition [6, 8]	growth inhibition ([6]; at 50.0 µM)
O=[N+]([O-])c1ccc(O)c(Cl)c1	-3%	41%	68.7%	-2%	54%	78.9% (active)	-4%	44%	66%	-12%	57%	52.2%	-5%	25%	64.5%	-5%	53%	70.8% (active)
NC(=O)c1ccc(N)nc1	5%	30%	20.9%	-28%	-14%	-14%	-13%	3%	19.4%	10%	15%	4.4%	-12%	12%	11.2%	-10%	8%	7.75%
COc1ccc2c3c1OC1C(=O)C4CC5(c6c(O)ccc(O)c64)C(C2)N(C)CCC315 (stereo unspecified)	-6%	99% (active)	98.5% (active)	-2%	92% (active)	99% (active)	-6%	99% (active)	99.1% (active)	-14%	98% (active)	98.1% (active)	-3%	99% (active)	98.5% (active)	13%	99% (active)	99% (active)
CC(C)(C)OOC(=O)c1ccccc1	26%	99% (active)	37.6%	11%	99% (active)	18.4%	14%	93% (active)	29%	14%	99% (active)	0.5%	3%	99% (active)	3.1%	26%	99% (active)	75.3% (active)
O=CNc1ccccc1.[Hg]	98% (active)	98% (active)	99.7% (active)	99% (active)	99% (active)	99.6% (active)	99% (active)	98% (active)	99.4% (active)	99% (active)	98% (active)	99.3% (active)	99% (active)	98% (active)	99.5% (active)	98% (active)	98% (active)	99.4% (active)
Cc1cc[n+](C2=C(Nc3cc(C)cc(C)c3)C(=O)c3ccccc3C2=O)cc1	-3%	9%	24.9%	-2%	11%	28.5%	-1%	16%	9.5%	-9%	1%	6.75%	1%	45%	16%	-3%	15%	51.8%
COC1CC2C(C[CH]1[Hg][Cl])C2(Cl)Cl (stereo unspecified)	99% (active)	99% (active)	99.5% (active)	100% (active)	100% (active)	99.6% (active)	100% (active)	99% (active)	99.5% (active)	99% (active)	99% (active)	99.2% (active)	99% (active)	99% (active)	98% (active)	99% (active)	99% (active)	99.5% (active)
[Cl][Hg][CH2]CC1CC=CCC1 (stereo unspecified)	99% (active)	99% (active)	99.2% (active)	100% (active)	100% (active)	99.5% (active)	100% (active)	99% (active)	99.6% (active)	100% (active)	99% (active)	99.5% (active)	99% (active)	99% (active)	99.6% (active)	100% (active)	100% (active)	99.5% (active)
C[n+]1[se]nc2cc(C(=O)c3ccccc3)ccc21 (tested in a mixture with another compound)	99% (active)	99% (active)	99.3% (active)	99% (active)	99% (active)	99.2% (active)	98% (active)	99% (active)	99% (active)	96% (active)	99% (active)	99% (active)	98% (active)	99% (active)	99% (active)	99% (active)	99% (active)	99.3% (active)
O=c1c[n+](-c2ccc[nH+]c2)[nH]o1.[Cl][Hg][Cl]	99% (active)	99% (active)	99.3% (active)	100% (active)	100% (active)	99.5% (active)	100% (active)	100% (active)	99.5% (active)	99% (active)	99% (active)	99.3% (active)	99% (active)	99% (active)	99.4% (active)	99% (active)	99% (active)	99.2% (active)
COC([CH2][Hg][n]1cnc2c1c(=O)n(C)c(=O)n2C)CN1C(=O)c2ccccc2S1(=O)=O (stereo unspecified)	9%	94% (active)	96.8% (active)	20%	84% (active)	95.3% (active)	-2%	89% (active)	87.7% (active)	-11%	69%	87.2% (active)	-1%	89% (active)	95.1% (active)	-1%	95% (active)	97% (active)
O=C(O)C1C2c3ccccc3C(c3ccccc32)C1Br (stereo unspecified)	-13%	3%	2.7%	0%	9%	3.8%	-7%	8%	-1.2%	3%	-1%	34.2%	-20%	-29%	-8.2%	-11%	-8%	14.1%
Nc1cc(Cl)ccc1C(=O)c1ccccc1Cl	-1%	98% (active)	98.8% (active)	-4%	99% (active)	99% (active)	2%	98% (active)	98.8% (active)	-6%	98% (active)	96.8% (active)	-9%	98% (active)	98% (active)	-4%	99% (active)	98.2% (active)
O=C(CI)c1ccc[nH]1	65%	99% (active)	99.3% (active)	79% (active)	99% (active)	99.3% (active)	74% (active)	99% (active)	99.5% (active)	96% (active)	99% (active)	99.2% (active)	97% (active)	97% (active)	99.4% (active)	74% (active)	97% (active)	99.3% (active)
C/C(=N\O)C(CN(C)C)C(c1ccccc1)c1c(O)c2ccccc2oc1=O (stereo unspecified)	25%	25%	76.5% (active)	12%	12%	63.4%	15%	15%	82.2% (active)	4%	4%	75.8% (active)	12%	12%	74.7% (active)	14%	14%	75.2% (active)
COc1ccc(Br)cc1/C=C/[N+](=O)[O-]	90% (active)	99% (active)	99.3% (active)	90% (active)	99% (active)	99.2% (active)	91% (active)	99% (active)	99.4% (active)	83% (active)	99% (active)	77.8% (active)	92% (active)	99% (active)	96.1% (active)	92% (active)	99% (active)	98.7% (active)
COc1c(NC(=O)CC(C)=O)[c]([Hg][O]C(C)=O)c(OC)c(Cl)[c]1[Hg][O]C(C)=O	29%	95% (active)	91.8% (active)	32%	96% (active)	93.8% (active)	81% (active)	97% (active)	93.5% (active)	29%	96% (active)	88.8% (active)	62%	97% (active)	93.3% (active)	38%	95% (active)	87.8% (active)

— PubChem BioAssay (NCI)
